# From PubChem BioAssay (NCI)
# Compounds without any hit were thinned out: in the full panel of roughly 83,000, 20% have a hit.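 How to read the values: 0–100, growth inhibition (40 = 60% inhibited); 0, no net growth; -100 to 0, cell death (-40 = 40% of starting cells died; -100 = all dead).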 Unmarked numbers belong to inactive results. Activity calls are given as the source filed them. How the source made its calls: active means growth percent below 10; inactive means the rest.
# Legend:
# Test in all cases: NCI-60 one-dose screen, 48 h (100 = growth as untreated, 0 = no growth, -100 = all killed)
# Conditions in all cases: 10 µM unless noted
# SR leukemia = test system: SR leukemia
# RPMI-8226 leukemia = test system: RPMI-8226 leukemia
# OVCAR-8 ovarian = test system: OVCAR-8 ovarian
# OVCAR-5 ovarian = test system: OVCAR-5 ovarian
# OVCAR-4 ovarian = test system: OVCAR-4 ovarian
# SK-OV-3 ovarian = test system: SK-OV-3 ovarian
# IGROV1 ovarian = test system: IGROV1 ovarian
# OVCAR-3 ovarian = test system: OVCAR-3 ovarian
# HS 578T breast = test system: HS 578T breast
# NCI/ADR-RES ovarian = test system: NCI/ADR-RES ovarian
# T-47D breast = test system: T-47D breast
# BT-549 breast = test system: BT-549 breast
# MDA-MB-435 melanoma = test system: MDA-MB-435 melanoma
# SW-620 colon = test system: SW-620 colon
# MCF7 breast = test system: MCF7 breast
# HCT-116 colon = test system: HCT-116 colon
# HCC-2998 colon = test system: HCC-2998 colon
# KM12 colon = test system: KM12 colon
Structure (SMILES),growth (SR leukemia),growth (RPMI-8226 leukemia),growth (OVCAR-8 ovarian) [%],growth (OVCAR-5 ovarian),growth (OVCAR-4 ovarian),growth (SK-OV-3 ovarian) [%],growth (IGROV1 ovarian),growth (OVCAR-3 ovarian),growth (HS 578T breast) [%],growth (NCI/ADR-RES ovarian),growth (T-47D breast),growth (BT-549 breast),growth (MDA-MB-435 melanoma),growth (SW-620 colon),growth (MCF7 breast),growth (HCT-116 colon),growth (HCC-2998 colon),growth (KM12 colon)
CC[C@H](Nc1ncnc2nc[nH]c12)c1nc2cccc(NCc3ccc(C(=O)NO)nc3)c2c(=O)n1-c1ccccc1,11.6%,6.61% (active),36.9,84.9%,70.4%,80.8,30.9%,41.5%,13.8,106%,6.8% (active),13.3%,25.4%,47.2%,13.3%,9.03% (active),67.6%,60.9%
CCCCCCCCCC[N+](C)(C)C,20.2%,1.86% (active),18.3,9.16% (active),23%,56.2,-37.8% (active),5.8% (active),26.5,94.4%,27.3%,46.7%,32.6%,19%,31.1%,21.8%,22%,-51.2% (active)
COc1cc(NC(C)CCCN)c2nc(C)ccc2c1OC (stereo not given),17.7%,69.1%,119,95.6%,94.6%,107,103%,64.1%,105,101%,90.5%,103%,121%,104%,47.1%,102%,87.2%,103%
CCCCCSc1ccc2nc(NC(=O)OCCC)sc2c1,34.2%,29.6%,65.8,86.3%,35.1%,41.9,55.4%,13.3%,23.9,22.7%,38.1%,34.2%,-40.5% (active),22.9%,14.3%,25.3%,74%,24.9%
CCOc1ccc2nc3ccc(Cl)cc3nc2c1,-19.9% (active),71.5%,103,216%,82.1%,104,-8.97% (active),110%,106,96.4%,80.6%,90.7%,107%,91%,92.3%,88.1%,70.5%,94.5%
CC(O)CN(CC(C)O)N(CC(C)O)CC(C)O (stereo not given),94.2%,98.9%,97.9,101%,98.2%,109,113%,109%,108,106%,105%,94.9%,104%,104%,101%,102%,107%,109%
CCCCCCCCCCC(C[N+](C)(C)C/C=C/c1ccccc1)C(O)c1ccccc1 (stereo not given),-46.2% (active),-50.8% (active),20.5,42.6%,8.79% (active),53.1,-70.9% (active),-50.7% (active),49,97.6%,10.3%,-6.83% (active),-66% (active),2.5% (active),-66.9% (active),-87.7% (active),7.77% (active),-97.5% (active)
COc1cc2c(/C=C3\C(=O)Nc4ccc(Br)cc43)c(Cl)n(C)c2cc1C,0.77% (active),0.149% (active),17.8,13.4%,45.6%,24.7,-10.2% (active),-23.5% (active),40.2,-17.7% (active),64.4%,35.1%,7.32% (active),31.9%,23.9%,5.1% (active),-39.4% (active),-21.5% (active)
Cc1c(Cc2ccccc2)c(=O)oc2c(C)c(OCc3n[nH]c(=S)o3)ccc12,5.04% (active),56.6%,30.6,89.9%,43.8%,86.9,67.3%,74.5%,62.3,99.6%,53.1%,96.9%,61.5%,-7.67% (active),14.5%,6.37% (active),94.9%,43.1%
N=C(c1ccccc1)N(Cc1ccccc1)Cc1ccccc1,64.8%,94.4%,97.9,86.3%,84.9%,98.1,67%,110%,113,99.8%,94.8%,93.2%,77.6%,89.4%,87.5%,57.3%,106%,101%
O=C1N/C(=N\c2nnc(-c3ccc(O)cc3)s2)S/C1=C\c1ccccc1O,99.4%,101%,96.8,93.7%,88.2%,112,99.1%,93.2%,90.3,97.8%,97.9%,97%,94.4%,96.1%,88.4%,91.7%,106%,96.7%
CNCCCNCCCCNCCCN1C(=O)c2ccc3c4c(ccc(c24)C1=O)C(=O)N(CCCNCc1ccccc1OC)C3=O,12%,15%,41.9,55.9%,-10.8% (active),54.4,12.7%,6.09% (active),12.5,43.4%,8.96% (active),57.8%,1.07% (active),19.8%,7.86% (active),11.1%,31.5%,12%
CN(C)CCOC(=O)C(C)(C)C,99.5%,106%,99.7,103%,111%,112,106%,111%,105,110%,103%,112%,104%,91.6%,99.3%,103%,110%,106%
COCC(=O)NNc1[nH]c(-c2ccc(OC)cc2)cc1C#N,102%,101%,113,98.6%,127%,112,22.4%,129%,104,106%,106%,113%,102%,114%,108%,110%,133%,104%
COc1ccc(-c2nc(SCC(C)C)nc(Nc3ccc([N+](=O)[O-])cc3)c2C#N)cc1,54.4%,93.9%,93.4,106%,37.5%,99.2,94.3%,81.5%,90.4,101%,92.6%,104%,101%,84.8%,90.2%,60.1%,107%,99.9%
C=CCC(CCC(CC=C)C(=O)OCC)C(=O)OCC (stereo not given),86.7%,101%,95.2,106%,102%,107,102%,115%,107,109%,105%,96.3%,104%,103%,89.6%,100%,113%,99.8%
O=S(=O)(Cc1cccc2c(CS(=O)(=O)c3ccc(Cl)cc3)cccc12)c1ccc(Cl)cc1,94.7%,96.3%,71.1,97.3%,100%,94.7,91.4%,95.9%,70.8,90%,100%,105%,–,88.5%,85.4%,95.5%,101%,88.1%
